Source: PubChem BioAssay (EPA / NIEHS)
Values joined by “and” are separate entries in the source; they are usually repeats but may differ in a detail not shown here. Identical values can stand only once. Results filed as inconclusive are left out. The source holds several records for some structures; these can differ, active in one and inactive in another. Active and inactive are the calls of the source. The calls were made as follows: active = hit-call score of the fitted dose curve at least 0.9, where 1 is the maximum; inconclusive = response in the unintended direction; inactive = score below 0.9.

assay: ACEA_ER_AUC_viability: ACEA Biosciences xCELLigence Real-Time Cell Analysis on Estrogen Receptor Agonism for Viability (AID 2283782);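 also: continuous compound exposure with impedance area under curve over 80 h; hit means loss of impedance signal meaning reduced cell growth or viability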
Procedure: ACEA_ER is a cell-based, single-readout assay that uses T47D, a human breast cell line, with measurements taken at 80 hours after chemical dosing in a 96-well plate, although TO2 (mc0.srcf) used a 384-well plate. Differences in plate size can be ignored given data normalization.ACEA_ER_AUC_viability is one of two assay component(s) measured or calculated from the ACEA_ER assay. It is designed to make measurements of real-time cell-growth kinetics, a form of growth reporter, as detected with electrical impedance signals by Real-Time Cell Electrode Sensor (RT-CES) technology.Data from the assay component ACEA_ER_AUC_viability was analyzed in the positive analysis fitting direction relative to DMSO as the negative control and baseline of activity. Using a type of growth reporter, loss-of-signal activity can be used to understand changes in the viability. Furthermore, this assay endpoint can be referred to as a secondary readout, because this assay has produced multiple assay endpoints where this one serves a viability function. To generalize the intended target to other relatable targets, this assay endpoint is annotated to the cell cycle intended target family, where the subfamily is cytotoxicity.
The xCELLigence system Multi-E-Plate stations were used to measure the time-dependent response to chemicals. Each compound was tested in an eight-point, 1:4 serial dilution series starting at a maximum final concentration of 100 uM. A maximum starting concentration of 0.5% DMSO was present in the 100 uM chemical samples and was diluted along with the test article dilution series. The screen was performed in biological duplicate using two separate, 96-well, E-Plates 96 for each dilution series (n = 2). Positive controls (MG132 and E2) and a negative control (assay media) were tested in quadruplicate on each testing plate. Then, 0.5% and 0.125% DMSO were tested in duplicates in each plate to serve as solvent controls for the 2 highest concentrations of testing compounds: 100 uM and 25 uM. Reference compounds were tested with 8 concentrations with 1:5 serial dilutions. All screening was carried out by ACEA Biosciences, Inc. (San Diego, CA). T-47D cells purchased from ATCC were maintained in RPMI1640 media supplemented with 10% characterized fetal bovine serum (FBS). Before screening, T-47D cells were preconditioned in assay medium: phenol red-free RPMI1640 supplemented with 10% charcoal-stripped FBS. Cells were then detached and seeded in E-Plates 96 in assay medium. After overnight monitoring of growth once every hour, compounds were added to […] cells and remained in the medium until the end of the experiment. Cellular responses were then recorded once every 5 min for the first 5 h, and once every hour for an additional 100 h.

SMILES | outcome | AC50
CCCN(CCC)c1c([N+](=O)[O-])cc(S(N)(=O)=O)cc1[N+](=O)[O-] | inactive | 24 µM (active) and 82.5 µM (active) and 21.4 µM (active)
CCCCOC(=O)c1ccccc1C(=O)OCCCC | inactive | 78.3 µM (active)
CCCCC(CC)COC(=O)c1ccccc1C(=O)OCC(CC)CCCC (stereo not drawn) | inactive | –
CCCC1COC(Cn2cncn2)(c2ccc(Cl)cc2Cl)O1 (stereo not drawn) | – | 92.1 µM (active)
COC(=O)c1ccccc1C(=O)OC | inactive | –
O=C(Nc1ccccc1)Nc1ccnc(Cl)c1 | – | 81.3 µM (active)
C#CCOS(=O)OC1CCCCC1Oc1ccc(C(C)(C)C)cc1 (stereo not drawn) | – | 87.4 µM (active)
CS/C(C)=N/OC(=O)N(C)SN(C)C(=O)O/N=C(\C)SC | – | 24.8 µM (active)
CCNc1nc(Cl)nc(NC(C)C)n1 | inactive | –
C=CCC1=C(C)[C@@H](OC(=O)[C@@H]2[C@@H](C=C(C)C)C2(C)C)CC1=O | – | 89.8 µM (active)
Oc1ccccc1-c1ccccc1 | – | 78 µM (active)
CCCCNC(=O)OCC#CI | – | 5.58 µM (active)
CCc1nn(C)c(C(=O)NCc2ccc(C(C)(C)C)cc2)c1Cl | inactive | –
O=C(O)c1nc(Cl)ccc1Cl | inactive | –
COc1ccc(C(c2ccc(OC)cc2)C(Cl)(Cl)Cl)cc1 | – | 88.6 µM (active)
C=CCC1=C(C)C(OC(=O)C2C(C=C(C)C)C2(C)C)CC1=O (stereo not drawn) | inactive | 87.8 µM (active) [middle of 5 runs]
CCON=C(CC)C1=C(O)CC(c2c(C)cc(C)cc2C)CC1=O (stereo not drawn) | inactive | –
C=CC1(C)OC(=O)N(c2cc(Cl)cc(Cl)c2)C1=O (stereo not drawn) | inactive | –
CC1COC(Cn2cncn2)(c2ccc(Oc3ccc(Cl)cc3)cc2Cl)O1 (stereo not drawn) | – | 83.2 µM (active)
Fc1ccc(Oc2ccnc3cc(Cl)cc(Cl)c23)cc1 | – | 80.2 µM (active)
COP(=S)(OC)Oc1nc(Cl)c(Cl)cc1Cl | – | 79 µM (active)
CCCCNC(=O)n1c(NC(=O)OC)nc2ccccc21 | – | 18.1 µM (active)
OC(c1ccc(Cl)cc1)(c1cncnc1)c1ccccc1Cl (stereo not drawn) | inactive | –
CN(C)C(=S)SSC(=S)N(C)C | – | 91 µM (active)
COC(=O)N(OC)c1ccccc1COc1ccn(-c2ccc(Cl)cc2)n1 | – | 92.3 µM (active)
N#Cc1nn(-c2c(Cl)cc(C(F)(F)F)cc2Cl)c(N)c1S(=O)C(F)(F)F (stereo not drawn) | – | 83.3 µM (active)
CC(C)Oc1cc(-n2nc(C(C)(C)C)oc2=O)c(Cl)cc1Cl | – | 81.9 µM (active)
CCOC(=O)C(Cl)Cc1cc(-n2nc(C)n(C(F)F)c2=O)c(F)cc1Cl (stereo not drawn) | inactive | –
CNC(=S)S | inactive | –
CON(C)C(=O)Nc1ccc(Cl)c(Cl)c1 | inactive | –
